From PubChem BioAssay AID602283 (Johns Hopkins Ion Channel Center, 2012)
Hit rate of the full screen: of about 1,100 compounds, about 940 (85%) were called active. The set was probably picked from earlier hits. A selection follows. A number with no mark means an inactive call.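 The calls were made as follows: active = inhibition exceeding 3 SD of buffer-only control wells (cut at about 26% in these data); inactive = the rest.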

Test: M3R calcium signalling without RGS4 expression – cell-based, HEK293 M3R, non-induced RGS4, Fluo-4 calcium, counter-screen for RGS4 activator project, primary screen (AID 602283);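 also: percent drop in integrated peak-minus-baseline over baseline Fluo4 ratio after carbachol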
Conditions: HEK293 M3R non-induced RGS4, Fluo4 calcium flux, at 10 µM, stronger effect = higher value, after carbachol challenge at its EC90
For COc1cccc(-c2cc3nc4c(c(N5CCC6(CC5)OCCO6)n3n2)CCCC4)c1, the inhibition was 31.8% (active). For N=c1c2c3c(sc2nc2n1CCCCC2)CCCC3, the inhibition was 55.8% (active). With Cc1oc2c(F)c(F)c(F)c(F)c2c1S(=O)(=O)Nc1cccc(C(F)(F)F)c1 the inhibition was 88.8% (active). With O=C(c1cccs1)C1C(c2ccc(Br)cc2)NC(=S)NC1(O)C(F)(F)F (stereo not given) the inhibition was 90.8% (active). With COc1ccc(CN(C)C(=O)c2cc(-c3ccc(C)cc3C)nc3ccccc23)c(OC)c1OC the inhibition was 51.3% (active). For COc1ccc(C(=O)NC2CCCc3c2cnn3-c2cccc(C)c2C)c(OC)n1 (stereo not given), the inhibition was 64.8% (active). For CC(C)C(c1nnnn1CCc1ccccc1)N1CCN(C(=O)c2ccco2)CC1 (stereo not given), the inhibition was 25.8% (active). With Cc1ccc(OCCCCN2CCCCC2)c(Br)c1 the inhibition was 0% [the number is a placeholder, only the call stands]. With COc1cccc(/C=N/Nc2cc(C)nc(-c3ccccc3O)n2)c1O the inhibition was 85.8% (active). For CCc1ccccc1NC(=O)[C@@H]1CCC(=O)N1C1OC(=O)c2c1ccc(OC)c2OC (stereo not given in full), the inhibition was 0% [the number is a placeholder, only the call stands]. With CN(C)c1ccc(/C=C2\NC(=S)N(Cc3ccccc3)C2=O)cc1 the inhibition was 62.8% (active). For Oc1ccccc1N1CCN(c2ncnc3sc(-c4ccccc4)cc23)CC1, the inhibition was 26.3% (active). For Cc1ccc(OS(=O)(=O)c2ccc(-c3csc(C)n3)s2)c(C)c1, the inhibition was 33.8% (active). For CN(C)CCOc1ccc(Cl)cc1C(C)(C)C, the inhibition was 47.8% (active). In the case of CCC1C=C(c2ccccc2)C=CN=C1N(CC)CC (stereo not given), the inhibition is reported as 83.8% (active). For Cc1cccc(-c2nc3ccc(C(=O)NCCN4CCN(C)CC4)cc3nc2-c2cccc(C)c2)c1, the inhibition was 93.8% (active). In the case of Cc1cccc(-c2nc(Nc3ccc(O)cc3)c3ccccc3n2)c1, the inhibition is reported as 35.3% (active). In the case of CCC1CCCCN1CCCNC(=O)c1cc2c(Cl)nc3ccccc3c2s1 (stereo not given), the inhibition is reported as 71.8% (active). In the case of CN1CCN(C(=O)N2c3ccccc3CCc3ccccc32)CC1, the inhibition is reported as 57.3% (active). With COc1ccc(CN2CCCC(C(=O)c3ccc(Cl)cc3)C2)cc1Cn1cncn1 (stereo not given) the inhibition was 68.8% (active). With CCc1c(C)sc(NC(=O)c2ccc(Br)o2)c1C(=O)OC the inhibition was 0% [the number is a placeholder, only the call stands]. With Cc1ccc(N2C(=O)CC(Nc3cccc4ccccc34)C2=O)cc1 (stereo not given) the inhibition was 0% [the number is a placeholder, only the call stands]. With CCCCCC(O)(CCN1CCCCC1)c1ccccc1 (stereo not given) the inhibition was 95.3% (active). In the case of C#CC(CCN1CCCCC1)(OC)c1ccccc1 (stereo not given), the inhibition is reported as 63.8% (active). With OCCC1CN(Cc2ccc3nsnc3c2)CCN1C1CCCC1 (stereo not given) the inhibition was 43.8% (active). In the case of CCOC(=O)c1c(NC(=O)NC(C)(C)C)sc2c1CCN(C)C2, the inhibition is reported as 0% [the number is a placeholder, only the call stands]. For COc1ccccc1C(CNC(=O)c1cccc(NS(=O)(=O)c2ccc(Br)cc2)c1)N(C)C (stereo not given), the inhibition was 51.3% (active). In the case of S=c1[nH]nc(-c2ccc(Cl)cc2)n1CC1CCCO1 (stereo not given), the inhibition is reported as 0% [the number is a placeholder, only the call stands]. In the case of Cc1ccnc(SCCn2c(N(C)Cc3ccccc3)nc3c2c(=O)n(C)c(=O)n3C)n1, the inhibition is reported as 28.3% (active). For COc1ccc(/C=C(\C#N)c2c[nH]c3ccccc23)cc1, the inhibition was 70.8% (active). For Cc1nn(C)cc1N1C(=O)c2cccc3c(N)ccc(c23)C1=O, the inhibition was 101% (active). In the case of Cc1ccc(C)c(N2CCN(C(=O)CCCn3c(=O)c4cccn4c4cccnc43)CC2)c1, the inhibition is reported as 55.3% (active). With Cc1nc(N2CCN(c3ccccn3)CC2)c2c(C)c(C(=O)Nc3ccc(F)cc3)sc2n1 the inhibition was 72.8% (active). With OC(CN=c1sc2ccccc2n1CC(O)COc1ccccc1)COc1ccccc1 (stereo not given) the inhibition was 92.8% (active). For Cc1ccc(C)c(N2CCN(C(=O)CCCCCn3c(=S)[nH]c4ccc(N5CCOCC5)cc4c3=O)CC2)c1, the inhibition was 52.8% (active). With Cc1cc2oc3ccc(NCCC4CCCN4C)cc3c(=O)c2cc1C (stereo not given) the inhibition was 87.8% (active). In the case of Cc1ccccc1C(OCCN(C)C)C1CCCCC1 (stereo not given), the inhibition is reported as 95.3% (active). In the case of COc1ccc(C(=O)Nc2nc(-c3ccc(S(=O)(=O)N4CCOCC4)cc3)cs2)cc1, the inhibition is reported as 36.3% (active). In the case of CCCN(CCc1ccccc1)C1CCc2c(O)cccc2C1 (stereo not given), the inhibition is reported as 34.8% (active). With CCOc1ccc(C(CC(=O)O)NC(=O)COc2ccccc2)cc1 (stereo not given) the inhibition was 0% [the number is a placeholder, only the call stands]. With COc1cc(/C=C(\C#N)c2nc3ccccc3[nH]2)ccc1O the inhibition was 61.3% (active). In the case of O=S(=O)(c1ccc(Br)cc1)n1ccc2ccccc21, the inhibition is reported as 36.8% (active). In the case of O=C(CN1CCCCCC1)Nc1ccc(S(=O)(=O)N2CCCCC2)cc1, the inhibition is reported as 83.8% (active). In the case of COC(=O)c1ccc(CN2CCC(CO)(Cc3ccc(OC)cc3)CC2)cc1, the inhibition is reported as 70.8% (active). For COc1cccc(CNC(=O)CCC2CCCN(Cc3ccc(OC(F)F)cc3)C2)c1 (stereo not given), the inhibition was 83.8% (active). With CN(C)S(=O)(=O)N1CCC(Oc2cccc(C(=O)NCCCC3CCCC3)c2)CC1 the inhibition was 61.8% (active). With CCOC(=O)C1=C(NC(=S)NC(=O)c2ccccc2)c2ccccc2CC1(C)C the inhibition was 61.3% (active). In the case of Cc1ccc(SCC(=O)c2cc(C)c(OC(=S)N(C)C)c(C)c2)cc1, the inhibition is reported as 42.8% (active). In the case of COc1ccc(-c2cc(C(=O)N(C)Cc3ccccc3)c3ccccc3n2)cc1, the inhibition is reported as 72.3% (active). In the case of O=C(Cn1c(N2CCN(C/C=C/c3ccccc3)CC2)nc2ccccc21)c1ccccc1, the inhibition is reported as 91.8% (active).
